# Measured values: PubChem BioAssay (NCATS)
# Records with an inconclusive call do not appear. A number with no mark means an inactive call. The source made the active and inactive calls. Calls follow the shape of the dose curve; as a rule, active = well fitted inhibition curve with a large enough effect; inconclusive = small, poorly fitted or top-dose-only effect; inactive = flat fitted curve, though single readings scatter. Peptide text beside a SMILES is read from it.
# Tested on: CP325
# Assay: qHTS profiling for inhibitors of Plasmodium falciparum proliferation (AID 504749); also: nearly all actives have a fitted effect of over 60% in size;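 as to activity, negative = inhibition: 0% = DMSO vehicle and full inhibition = artemisinin control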
# Details: P. falciparum in erythrocytes, SYBR Green DNA, 72 h; series mostly up to 12.8 µM; activity, negative = inhibition: at the top concentration
# In short: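 Readout was DNA-dye fluorescence from lysed cultures, ex 485/em 535 nm. Parasitized red cells had grown 72 h with compound; data scaled between 0.29 uM artemisinin and DMSO wells and corrected using vehicle-only plates.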
# Potency is read from the fitted curve at half-maximal effect.
SMILES,"activity, negative = inhibition",Potency
CCC(C)C(=O)OC1CCC=C2C=CC(C)C(CCC3CC(O)CC(=O)O3)[C@@H]21 (some centres not stated),1.05% [at 28.7 µM],
C[C@]1(c2ccccc2)OC(C(=O)O)=CC1=O,0.865% [at 28.7 µM],
OCC1OC([S-])[C@H](O)C(O)C1O.[Au+] (some centres not stated),2.31% [at 28.7 µM],
COC(=O)N/N=C/C1=C[N+](=O)c2ccccc2[N+]1=O,0.472% [at 28.7 µM],
CN1CC(=O)N=C1N,-2.74% [at 28.7 µM],
CNC1CC(N)[C@H](O)[C@@H](O[C@@H]2OC(CO)C3OC4(OC(C(N)CO)C(O)C(O)C4O)O[C@@H]3[C@H]2O)C1O (some centres not stated),-3.39% [at 28.7 µM],
COC1C=CO[C@@]2(C)Oc3c(C)c(O)c4c(O)c(c(C=NN5CCN(C)CC5)c(O)c4c3C2=O)NC(=O)/C(C)=C\C=CC(C)C(O)[C@@H](C)C(O)C(C)[C@H](OC(C)=O)C1C (some centres not stated),,4.78 µM (active)
CC(=O)N[C@@H]1C(O)OC(CO)C(O)C1O (some centres not stated),-12.3% [at 28.7 µM],
CCC(CCC(C)C1CCC2C3CC=C4CC(O)CC[C@@]4(C)C3CC[C@@]12C)C(C)C (some centres not stated),2.78% [at 28.7 µM],
O=C1OC(CO)C(O)C(O)C1O (configuration not stated),-1.09% [at 28.7 µM],
COc1ccc(CC(N)C(=O)NC2C(CO)OC(n3cnc4c(N(C)C)ncnc43)C2O)cc1 (configuration not stated),,1.07 µM (active)
CCCC(=O)O[C@]1(C(=O)CO)CCC2[C@@H]3CCC4=CC(=O)CC[C@]4(C)C3C(O)C[C@]21C (some centres not stated),-1.09% [at 28.7 µM],
COC(=O)C(Cc1ccccc1)NC(=O)C(N)CC(=O)O (stereo not drawn) (H-Asp-Phe-OMe; configuration not given here),7.8% [at 28.7 µM],
CC[C@@]12CCCN3CCc4c(n(c5ccccc45)[C@](O)(C(=O)OC)C1)C32 (some centres not stated),-5.58% [at 28.7 µM],
CC1(C)SC2C(N3C(=O)C(c4ccccc4)NC3(C)C)C(=O)N2C1C(=O)O (configuration not stated),-4.6% [at 28.7 µM],
CC1CCC(C(C)C)C(=O)C1 (configuration not stated),11.6% [at 28.7 µM],

SMILES,"activity, negative = inhibition",Potency
CC(=O)N[C@H](CC(C)C)C(=O)O,8.86% [at 28.7 µM],
CC(C)C1CCC(C(=O)NC(Cc2ccccc2)C(=O)O)CC1 (configuration not stated),-0.302% [at 28.7 µM],
COc1ccc2cc(C(C)CO)ccc2c1 (configuration not stated),0.0047% [at 28.7 µM],
COc1ccc2cc1Oc1ccc(cc1)CC1c3c(cc4c(c3Oc3cc5c(cc3OC)CCN(C)C5C2)OCO4)CCN1C (configuration not stated),,12 µM (active)
CNC1C(OC2C(O[C@@H]3C(O)C(O)[C@@H](N=C(N)N)C(O)C3N=C(N)N)OC(C)[C@@]2(O)CO)OC(CO)C(O)C1O (some centres not stated),0.269% [at 28.7 µM],
CC1C2CCC3C4CC=C5CC(N(C)C)CC[C@@]5(C)C4CC[C@@]32CN1C (some centres not stated),3.81% [at 28.7 µM],
C[C@]12C=CC(=O)C=C1CCC1C2C(O)C[C@]2(C)C1CC[C@]2(O)C(=O)CO (some centres not stated),-7.35% [at 28.7 µM],
COc1ccc2c(c1)N(C[C@@H](C)CN(C)C)c1ccccc1S2,-0.0547%,
CCOC(=O)C1=CC(OC(CC)CC)C(NC(C)=O)C(N)C1 (configuration not stated),-3.18% [at 28.7 µM],
CN(C)CCc1c[nH]c2ccc(CC3COC(=O)N3)cc12 (configuration not stated),-0.497% [at 28.7 µM],
NCC1CCC(N)C(O[C@@H]2C(O)[C@H](O[C@H]3OC(CO)C(O)C(N)C3O)[C@@H](N)C[C@H]2N)O1 (some centres not stated),1.54% [at 28.7 µM],
OCC1O[C@H](OC2C(CO)O[C@@](O)(CO)C2O)C(O)C(O)C1O (some centres not stated),6.4% [at 28.7 µM],
CC1(C)OC2CO[C@]3(COS(N)(=O)=O)OC(C)(C)OC3C2O1 (some centres not stated),2.09% [at 28.7 µM],
CC(=O)OC1CCC2C3CCc4cc(O)ccc4C3CCC12C (configuration not stated),-1.93% [at 28.7 µM],
CN(C)CCCOC1C(C(O)CO)OC2OC(C)(C)O[C@@H]21 (some centres not stated),-1.76% [at 28.7 µM],
COc1cc(C2c3cc4c(cc3C(O[C@@H]3OC5COC(c6cccs6)OC5C(O)C3O)C3COC(=O)C23)OCO4)cc(OC)c1O (some centres not stated),,4.78 µM (active)
